D1 ag = human D1 receptor agonism; P21728; HEK293 T-REx D1 cells, calcium flux, agonist mode; activation, % at 2 µM; 360,000 compounds, 1% hits; note: 0% is about no effect
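Tetracycline-induced HEK293 TREx D1 cells, force-coupled to calcium signalling, were dye-loaded with a no-wash calcium kit. Compound was pin-added after a 10 s baseline. Fluorescence was read kinetically at 1 cycle/s for 180 s, with calcium rises flagged as agonism.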
D1 antag = blocks dopamine activation of the human D1 receptor | HEK293 TREx D1 cells, calcium flux, dopamine EC80; stronger effect = lower value | activity change, negative = inhibition, % at 10 µM | 360,000 compounds, 3.2% hits; in the data active = activity change below about -30%; note: % is set by controls: 0 for no effect and ±100 for the full control effect
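Allosteric or orthosteric antagonism assessed as attenuation of the calcium response to EC80 dopamine, added 180 s after compound, in induced HEK293 Trex D1 cells loaded with no-wash calcium dye.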
TRHR PAM = allosteric enhancers of human TRH receptor | enhancement, % at 2 µM | TRHR cells, fluo-8 calcium fluorescence, EC20 TRH enhancement | AID 493056 | 360,000 compounds, 0.66% hits; in the data active = enhancement above about 30%; note: 0% is about no effect
Target sequence (P34981 whole entry, looked up): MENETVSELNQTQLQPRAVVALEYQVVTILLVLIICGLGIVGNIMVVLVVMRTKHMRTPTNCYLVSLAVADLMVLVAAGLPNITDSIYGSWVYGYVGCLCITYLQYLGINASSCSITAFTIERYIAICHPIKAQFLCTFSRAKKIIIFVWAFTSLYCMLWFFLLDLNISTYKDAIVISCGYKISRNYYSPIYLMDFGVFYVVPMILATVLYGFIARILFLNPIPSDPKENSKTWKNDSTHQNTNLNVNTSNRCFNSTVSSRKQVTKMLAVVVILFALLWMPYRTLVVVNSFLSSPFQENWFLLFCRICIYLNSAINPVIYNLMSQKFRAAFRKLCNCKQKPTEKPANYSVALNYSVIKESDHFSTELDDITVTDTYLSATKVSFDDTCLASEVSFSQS
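TRHR-expressing cells loaded with fluo-8 calcium dye were read kinetically (ex 480/em 530) during compound addition, then stimulated with an EC20 of TRH (10 nM final). Enhancement of the Gq-mediated intracellular calcium response was scored.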
TRHR agonist = agonists of human TRH receptor; P34981; TRHR cells, calcium flux fluo-8, FDSS agonist mode; activation, % at 2 µM; 360,000 compounds, 0.18% hits; note: 0% is about no effect
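TRHR-expressing cells loaded with fluo-8 calcium dye; 23 nL library compound pin-transferred, kinetic FDSS fluorescence (Ex 480/Em 530) recorded about 180 s for agonist-induced calcium release, before a 10 nM TRH EC20 addition for potentiator mode.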
D1 potentiator = enhances dopamine response at the human D1 receptor; HEK293 TREx D1 cells, calcium flux, dopamine EC20 potentiation; potentiation, % at 10 µM; 360,000 compounds, 0.036% hits; AID 504651; in the data active = potentiation above about 30%; note: 0% is about no effect
Active calls of the source: *; . = not tested or not shown. Rows were chosen to be rich in hits. Some 4.7% of all compounds tested hit in one or more screens of this group. Cut-off read from the data, not from the text of the source, unless noted: active = activation above about 30%; inactive = the rest.

SMILES	D1 ag	D1 antag	TRHR PAM	TRHR agonist	D1 potentiator
N#CC1=C2SCN(C3CCCCC3)CN2C(=O)CC1c1ccc(F)cc1 (configuration not stated)	5	-14	0	1	1
Cc1cc(C)nc(N/N=C/c2ccccc2)n1	-1	12	-5	0	-1
COc1ccc(-n2nc3ccc(NC(=O)c4cccc(OCCC(C)C)c4)cc3n2)cc1	2	10	36*	2	1
CC(=O)c1ccc(N2CCN(C(=O)c3nn(Cc4ccccc4)c(=O)c4ccccc34)CC2)cc1	3	-45*	1	0	-7
Cc1ccc2nc(-c3cccs3)c(Nc3c(C)cccc3C)n2c1	10	22	-4	-1	3
N#Cc1cc(N)ccc1Sc1ccc(Cl)cc1	1	-32*	-5	-1	-9
COc1cccc(CNC(=O)c2ccc(C)c(S(=O)(=O)N3CCOCC3)c2)c1	3	-1	-6	0	1
Cn1c(-c2cccc(Br)c2)cnc1NCc1cccc(F)c1	0	3	2	-2	-5
COc1ccc(N2CCN(CCNC(=O)Nc3cc(Cl)ccc3OC)CC2)cc1	44*	-18	29	-2	-16
Cc1csc2nc(-c3cccc(NC(=O)C(C)C)c3)cn12	-1	-12	3	-1	-1
CCOC(=O)c1ccc(NCc2ccc3c(c2)OCO3)cc1	6	-27	1	-1	-3
O=C(CSc1nc2c([nH]c3ccccc32)c(=O)n1-c1ccc(F)cc1)N1CCCCCC1	1	13	1	0	-1
O[C@@H](c1cc(C(F)(F)F)nc2c(C(F)(F)F)cccc12)[C@H]1CCCCN1	44*	18	0	2	10
Cc1ccc(-n2nc3c(=O)n(C(C)C(=O)NCc4ccc(OC(C)C)cc4)nc(C)c3c2C)cc1 (configuration not stated)	1	-6	-12	-1	0
O=C(COC(=O)CNC(=O)c1ccc(Br)cc1)Nc1nnc(-c2ccccc2)o1	5	-38*	-4	0	0
Cc1ccc(NC(=O)COc2ccccc2)cc1S(=O)(=O)N1CCCCCC1	10	-2	-16	1	0
CCOC(=O)C1(CCOc2ccccc2)CCN(Cc2cccc(OC)c2O)CC1	13	-45*	2	1	-7
O=C(COc1ccc(Br)cc1)Nc1ccncc1	11	-4	3	-1	-7
C=CC[n+]1c(-c2ccc(C)cc2)csc1Nc1ccc(NC(C)=O)cc1	5	-47*	-1	0	-14
Cc1cc(C)nc(N/N=C/c2ccc3c(c2)OCCO3)n1	2	-32*	-1	0	-5
COc1ccccc1CNC(=O)CSc1nc(=O)[nH]c2c1CCCC2	-1	.	-3	0	0
FC(F)(F)c1cnc(Oc2cccc3ccccc23)c(Cl)c1	0	2	6	0	-1
O=C(Cn1ccc2cc(S(=O)(=O)N3CCCC3)ccc21)NCc1ccc(Cl)cc1	8	0	-3	0	0
COCCN(Cc1ccccc1)C(=S)Nc1ccc(Cl)cc1	4	-36*	-8	0	-10
Cn1nc(C(=O)NCCCN2CCCCC2)c2c1-c1ccccc1SC2	5	-30*	-11	2	-5
CCOc1cc(CNCCO)cc(Br)c1OCc1ccccc1Cl	68*	24	3	3	-3
Cc1cccc(-n2nnnc2SCC(=O)Nc2ccc(N3CCN(C)CC3)cc2)c1	3	-5	6	-1	-10
CCc1nn(C(CC)C(=O)NCc2ccc(OC)c(OC)c2)c(=O)c2cc3oc(C)cc3n12 (configuration not stated)	1	41	41*	-2	4
CC1CCc2nn(CC(=O)NCCCN3CCCC3=O)cc2C1 (configuration not stated)	1	21	-5	0	.
Cc1ccc(CNC(=O)CSCc2ccccc2)cc1	3	-15	-6	-2	-5
